16 compounds from PubChem BioAssay AID686959 (The Scripps Research Institute Molecular Screening Center, 2013) can be followed below.

Activity calls are given as the source filed them. No cut-off is given here; in the data, nearly all actives have IC50 up to about 8.1 µM.

A short description of the test: binders of r(CAG) RNA repeats, dose response, biochemical, fluorescence (AID 686959). The note with it: r(CAG) RNA repeat binding.
Take `N#C/C(C(=O)Nc1ccc(Cl)cc1)=C(/S)Nc1ccccc1`: the half-maximal inhibitory concentration (IC50) – broadly, the concentration that gives 50% inhibition – was 6.14 µM (active).
Take `COC(=O)c1sc(N2C(=O)C(O)=C(C(=O)c3ccc(C)o3)C2c2ccc([N+](=O)[O-])cc2)nc1C` (stereo unspecified): the IC50 is 0.636 µM (active).
Next, `O=c1[nH]n2c(=O)c3c([nH]c2c1N=Nc1cccc(Cl)c1)CCC3`: 2.33 µM (active).
Consider `CCCOc1cccc(C2C(C(=O)c3ccc(C)o3)=C(O)C(=O)N2c2nc(C)c(C(C)=O)s2)c1` (stereo unspecified), for which the IC50 was 4.06 µM (active).
Regarding `CC(C)c1ccc(C2c3[nH]c4ccccc4c3C[C@H]3C(=O)N(c4ccccc4C(=O)N4CCC[C@H]4C(=O)O)C(=O)N23)cc1` (stereo partly specified), the IC50 is 3.35 µM (active).
Take `Cc1noc(NS(=O)(=O)c2ccc(NC(=O)COc3ccc(Cl)cc3Cl)cc2)c1C`: the IC50 is 2.83 µM (active).
For `CC(=O)C1=C(O)C(=O)N(c2cc(C(C)(C)C)on2)C1c1ccc(Br)cc1` (stereo unspecified), the IC50 is 2.49 µM (active).
For `O=C(O)CCCCCn1c(O)c(C=C2N=c3ccccc3=N2)sc1=S`, the IC50 is 3.87 µM (active).
Next, `COc1cc(/C=C2\C(=O)N(c3ccc(NC(C)=O)cc3)N=C2c2ccccc2)ccc1O`: 2.9 µM (active).
Next, `N#CC1=C(N)n2c(s/c(=C\c3ccco3)c2=O)=C(C#N)C1c1ccco1` (stereo unspecified): 5.38 µM (active); `N#CC1=C(S)N(c2ccccc2)C(c2ccc(-c3cc(Cl)ccc3Cl)o2)NC1=O` (stereo unspecified): 1.47 µM (active).
On to `N/C(=N\N=C\c1cccs1)SC1CC(=O)N(c2ccc(Br)cc2)C1=O` (stereo unspecified), for which the IC50 was 8.27 µM (active).
The figure for `O=C(C1=C(O)C(=O)N(c2nc3ccc(Cl)cc3s2)C1c1ccco1)c1ccco1` (stereo unspecified) is 0.987 µM (active); for `C/C(=N\N=C(/N)SC1CC(=O)N(c2cccc(Cl)c2)C1=O)c1cccs1` (stereo unspecified) it is 5.19 µM (active); for `N#CC(C#N)=C(Nc1ccc(F)cc1)SCc1cccc(Br)c1` it is 7.57 µM (active).
Next, `CC1=C(C#N)c2nc(N)c(C#N)c(C)c2/C1=C\c1ccc(-c2ccccc2C(=O)O)o1`: 2.57 µM (active).
